The source made the active and inactive calls. Rule for the calls: active = hit-call score of the fitted dose curve at least 0.9, where 1 is the maximum; inactive = score below 0.9.
Assays:
[1] = ATG_GLI_CIS: Attagene CIS-FACTORIAL HepG2 Assay for human Zinc Finger Protein GLI1 (AID 2282945); conditions: HepG2, Attagene cis-factorial reporter mRNA, GLI element; actives raise or lower the signal
How it was run: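 Transiently transfected HepG2 cells report endogenous transcription factor activity via cis-element-driven reporter units. After 24 h compound exposure, reporter mRNA was measured by RT-PCR with capillary electrophoresis; bidirectional fitting against DMSO baseline.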

[2] = biological target: Bile acid receptor (Homo sapiens) (UniProt Q96RI1); experiment: ATG_IR1_CIS: Attagene CIS-FACTORIAL HepG2 Assay for human Nuclear Receptor Subfamily 1 Group H Member 4 (NR1H4), IR1 submotif (AID 2282946); conditions: IR1 reporter transcription, actives raise or lower the signal
How it was run: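 Fluorescence of capillary-separated, HpaI-digested RT-PCR reporter products gave IR1-element mRNA induction in HepG2 cells 24 h after dosing. Endogenous transcription factors drove the cis-regulated reporters; activity was fitted bidirectionally against DMSO.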

[3] = ATG_ISRE_CIS: Attagene CIS-FACTORIAL HepG2 Assay for human Interferon Regulatory Factor 1 (IRF1) binding to an Interferon-Stimulated Response Element (ISRE) (AID 2282948); conditions: HepG2 ISRE cis-reporter (Attagene), mRNA transcription readout; actives raise or lower the signal
How it was run: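 Uses HepG2 liver cells transfected with cis-regulated reporters and measures mRNA 24 h post-dosing through RT-PCR, primer-extension labelling and capillary electrophoresis, with DMSO as negative control.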

[4] = ATG_M_32_CIS: Attagene CIS-FACTORIAL HepG2 Assay for M32 Transcription Factor (Internal Marker) (AID 2282949); conditions: HepG2 Attagene cis-factorial M32 reporter, mRNA; actives raise or lower the signal;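 note: background control marker of the multiplexed CIS panel rather than a real target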
How it was run: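 HepG2 transfectants (cis-regulated reporter transcription units) dosed 24 h. Reporter mRNA by RT-PCR plus CE, analysed as gain or loss relative to DMSO.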

[5] = ATG_M_06_CIS: Attagene CIS-FACTORIAL HepG2 Assay for M06 Transcription Factor (Internal Marker) (AID 2282950); conditions: HepG2 Attagene CIS-FACTORIAL M06 internal marker reporter; actives raise or lower the signal
How it was run: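 Steps: transfect HepG2 with multiplexed cis-element reporter constructs; dose chemical 24 h; extract RNA with DNase treatment; reverse-transcribe, PCR-amplify, 6-FAM label, HpaI digest; separate fragments by capillary electrophoresis. Activity fitted both directions versus DMSO.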

[6] = biological target: Hypoxia-inducible factor 1-alpha (Homo sapiens) (UniProt Q16665); experiment: ATG_HIF1a_CIS: Attagene CIS-FACTORIAL HepG2 Assay for human Hypoxia Inducible Factor 1 (HIF1A) (AID 2282951); conditions: HepG2 Attagene cis-factorial HIF1a reporter transcription; actives raise or lower the signal
How it was run: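 HepG2 cells transiently transfected with multiple cis-regulated reporter transcription units measure endogenous transcription factor activity. After 24 h exposure, reporter mRNA is quantified by RT-PCR with 6-FAM labelling, HpaI digestion and capillary electrophoresis. Bidirectional fitting against DMSO.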

[7] = biological target: Hepatocyte nuclear factor 6 (Homo sapiens) (UniProt Q9UBC0); experiment: ATG_HNF6_CIS: Attagene CIS-FACTORIAL HepG2 Assay for human Hepatocyte Nuclear Factor 6 (HNF6) (AID 2282952); conditions: HepG2 Attagene cis-factorial HNF6 reporter transcription; actives raise or lower the signal
How it was run: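 Readout: fluorescent reporter-transcript fragments resolved by capillary electrophoresis after RT-PCR, reflecting endogenous factor activity in transfected HepG2. Exposure 24 h. Gain or loss of signal fitted bidirectionally against DMSO.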

[8] = biological target: Heat shock factor protein 1 (Homo sapiens) (UniProt Q00613); experiment: ATG_HSE_CIS: Attagene CIS-FACTORIAL HepG2 Assay for human Heat Shock Transcription Factor 1 (HSE) (AID 2282953); conditions: HepG2 HSE cis-reporter, Attagene RNA transcription; actives raise or lower the signal
How it was run: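 Cells were transfected with cis-element-driven reporter constructs, dosed for 24 h, then total RNA was reverse-transcribed and reporter cDNA amplified, FAM-labelled and digested with HpaI. Fragments were resolved by capillary electrophoresis; gain or loss was fitted against DMSO.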

[9] = ATG_MRE_CIS: Attagene CIS-FACTORIAL HepG2 Assay for human Metal Responsive Element (MRE) (AID 2282954); conditions: HepG2 MRE cis-reporter transcription, Attagene multiplex; actives raise or lower the signal
How it was run: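 Measured here is mRNA induction from an MRE cis-element reporter in HepG2 after 24 h, quantified by fluorescence of labelled RT-PCR products on capillary electrophoresis; gain- and loss-of-signal fits use DMSO as baseline.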

[10] = ATG_GRE_CIS: Attagene CIS-FACTORIAL HepG2 Assay for human Glucocorticoid Response Elements (GRE) (AID 2282947); conditions: HepG2 GRE cis-reporter, Attagene multiplex mRNA; actives raise or lower the signal
How it was run: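 Fluorescence intensity of reporter-specific cDNA fragments, separated by capillary electrophoresis, provides the signal. Constructs carry cis-regulating promoters in transiently transfected HepG2 liver cells; 24 h incubation; fitting is bidirectional against DMSO.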

Measured: AC50

Chain of Hypoxia-inducible factor 1-alpha (Homo sapiens) (Q16665 whole entry, looked up): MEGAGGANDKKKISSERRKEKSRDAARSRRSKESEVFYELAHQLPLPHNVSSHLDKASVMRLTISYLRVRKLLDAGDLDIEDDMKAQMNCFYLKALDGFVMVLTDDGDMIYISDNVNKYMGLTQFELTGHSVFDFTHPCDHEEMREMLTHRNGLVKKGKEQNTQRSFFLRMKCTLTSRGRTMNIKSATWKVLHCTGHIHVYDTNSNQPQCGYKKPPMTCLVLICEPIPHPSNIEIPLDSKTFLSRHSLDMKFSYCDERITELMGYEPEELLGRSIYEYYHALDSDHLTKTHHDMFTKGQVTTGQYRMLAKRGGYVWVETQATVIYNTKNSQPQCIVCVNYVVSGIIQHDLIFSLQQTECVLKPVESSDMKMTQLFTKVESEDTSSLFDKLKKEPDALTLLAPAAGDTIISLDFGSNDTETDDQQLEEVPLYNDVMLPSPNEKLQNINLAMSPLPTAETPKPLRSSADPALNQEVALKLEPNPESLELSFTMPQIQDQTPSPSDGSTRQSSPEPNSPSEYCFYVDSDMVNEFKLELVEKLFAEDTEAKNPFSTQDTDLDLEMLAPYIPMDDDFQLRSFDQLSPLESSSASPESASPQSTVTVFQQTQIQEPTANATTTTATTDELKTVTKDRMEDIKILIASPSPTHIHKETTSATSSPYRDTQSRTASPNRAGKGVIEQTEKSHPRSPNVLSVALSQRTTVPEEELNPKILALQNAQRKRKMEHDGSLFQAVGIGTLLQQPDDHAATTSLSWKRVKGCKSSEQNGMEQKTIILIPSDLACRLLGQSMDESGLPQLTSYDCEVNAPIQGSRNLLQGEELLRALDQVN
Chain of Bile acid receptor (Homo sapiens) (Q96RI1 whole entry, looked up): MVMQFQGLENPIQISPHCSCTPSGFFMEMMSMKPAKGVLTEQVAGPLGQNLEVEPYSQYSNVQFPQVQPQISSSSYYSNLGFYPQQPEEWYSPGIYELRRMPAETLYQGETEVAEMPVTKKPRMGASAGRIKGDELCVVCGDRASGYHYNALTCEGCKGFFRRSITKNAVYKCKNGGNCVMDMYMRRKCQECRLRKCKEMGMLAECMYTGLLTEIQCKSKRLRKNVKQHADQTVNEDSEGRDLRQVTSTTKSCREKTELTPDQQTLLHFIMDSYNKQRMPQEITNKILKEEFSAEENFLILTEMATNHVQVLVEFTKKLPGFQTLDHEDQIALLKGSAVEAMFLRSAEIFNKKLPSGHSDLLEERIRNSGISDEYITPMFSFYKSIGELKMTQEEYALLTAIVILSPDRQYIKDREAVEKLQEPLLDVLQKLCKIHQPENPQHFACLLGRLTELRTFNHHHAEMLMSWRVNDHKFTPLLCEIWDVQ
Chain of Hepatocyte nuclear factor 6 (Homo sapiens) (Q9UBC0 whole entry, looked up, the tested form may be a part): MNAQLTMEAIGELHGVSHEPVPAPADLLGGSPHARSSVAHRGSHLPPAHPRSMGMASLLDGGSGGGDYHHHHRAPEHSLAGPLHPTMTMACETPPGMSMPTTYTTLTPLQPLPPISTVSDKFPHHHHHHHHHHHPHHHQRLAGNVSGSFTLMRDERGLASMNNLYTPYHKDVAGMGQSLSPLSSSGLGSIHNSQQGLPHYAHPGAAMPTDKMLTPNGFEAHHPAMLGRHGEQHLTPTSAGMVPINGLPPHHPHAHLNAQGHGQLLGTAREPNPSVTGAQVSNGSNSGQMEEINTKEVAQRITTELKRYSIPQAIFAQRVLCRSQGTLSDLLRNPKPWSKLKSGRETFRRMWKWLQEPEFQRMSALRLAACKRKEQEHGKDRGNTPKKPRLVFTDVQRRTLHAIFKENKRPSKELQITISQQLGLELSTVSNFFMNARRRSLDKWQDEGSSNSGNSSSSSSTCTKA
Chain of Heat shock factor protein 1 (Homo sapiens) (Q00613 whole entry, looked up, the tested form may be a part): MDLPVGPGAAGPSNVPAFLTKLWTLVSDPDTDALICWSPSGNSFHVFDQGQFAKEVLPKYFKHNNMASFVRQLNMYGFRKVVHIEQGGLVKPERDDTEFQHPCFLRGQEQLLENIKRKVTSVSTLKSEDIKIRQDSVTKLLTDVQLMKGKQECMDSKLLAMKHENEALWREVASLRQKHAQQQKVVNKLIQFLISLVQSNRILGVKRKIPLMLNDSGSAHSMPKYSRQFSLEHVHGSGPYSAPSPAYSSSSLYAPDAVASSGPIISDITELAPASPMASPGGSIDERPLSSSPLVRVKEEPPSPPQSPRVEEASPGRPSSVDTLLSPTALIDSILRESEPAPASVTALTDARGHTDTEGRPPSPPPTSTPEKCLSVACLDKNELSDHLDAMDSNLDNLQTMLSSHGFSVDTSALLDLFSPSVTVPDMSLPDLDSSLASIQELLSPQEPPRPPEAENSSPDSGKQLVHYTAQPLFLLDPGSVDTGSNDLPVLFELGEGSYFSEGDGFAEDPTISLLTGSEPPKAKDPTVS

Clc1cccc(C(Cl)(Cl)Cl)n1
inactive: [1] | [2] | [3] | [4] | [5] | [6] | [7] | [8] | [9]

Cc1c(COC(=O)[C@@H]2[C@H](/C=C(\Cl)C(F)(F)F)C2(C)C)cccc1-c1ccccc1
inactive: [1] | [2] | [4] | [5] | [6] | [7] | [8] | [9]

OC(c1ccc(Cl)cc1)(c1ccc(Cl)cc1)C(Cl)(Cl)Cl
inactive: [1] | [2] | [10] | [3] | [4] | [5] | [6] | [7] | [8] | [9]

CC(C)=CC1C(C(=O)OCc2coc(Cc3ccccc3)c2)C1(C)C (stereo not drawn)
inactive: [1] | [2] | [10] | [4] | [5] | [6] | [7] | [8]
active: [9] 50 µM

CCNP(=S)(OC)O/C(C)=C/C(=O)OC(C)C (stereo not drawn)
inactive: [1] | [10] | [3] | [4] | [5] | [6] | [7] | [8] | [9]

O=C(O)c1c(Cl)ccc2cc(Cl)cnc12
inactive: [1] | [2] | [10] | [3] | [4] | [5] | [6] | [7] | [8] | [9]

CCCN(CC)CC1COC2(CCC(C(C)(C)C)CC2)O1 (stereo not drawn)
active: [6] 22.7 µM | [7] 50 µM | [8] 60.3 µM | [9] 50 µM
inactive: [1] | [10] | [3] | [4] | [5]

CCCCOCN(C(=O)CCl)c1c(CC)cccc1CC
inactive: [1] | [2] | [10] | [3] | [4] | [5] | [6] | [7] | [8] | [9]

Cn1c(-c2ccccc2)cc(-c2ccccc2)[n+]1C
inactive: [1] | [10] | [3] | [4] | [5] | [6] | [7] | [8] | [9]

CCC(C)n1c(=O)[nH]c(C)c(Br)c1=O (stereo not drawn)
inactive: [1] | [2] | [4] | [5] | [6] | [7] | [8] | [9]

Cc1ccc(N=CN(C)C=Nc2ccc(C)cc2C)c(C)c1
inactive: [1] | [10] | [3] | [4] | [5] | [6] | [7] | [8] | [9]

CCCCC(O)(Cn1cncn1)c1ccc(Cl)cc1Cl (stereo not drawn)
inactive: [1] | [10] | [4] | [5] | [6]
active: [2] 91.3 µM | [7] 88.4 µM | [8] 76.2 µM | [9] 61.5 µM

CCCCC(C#N)(Cn1cncn1)c1ccc(Cl)cc1 (stereo not drawn)
inactive: [1] | [10] | [3] | [4] | [5] | [6] | [7] | [8] | [9]

CCNC(=O)NC(=O)C(C#N)=NOC
inactive: [1] | [2] | [10] | [3] | [4] | [5] | [6] | [7] | [8] | [9]

CS(=O)(=O)c1cc(C(F)(F)F)ccc1C(=O)c1cnoc1C1CC1
inactive: [1] | [10] | [3] | [4] | [5] | [6] | [7] | [8] | [9]

CC(C)C1(C)N=C(c2ncccc2C(=O)O)NC1=O (stereo not drawn)
inactive: [1] | [2] | [10] | [4] | [5] | [6] | [7] | [8] | [9]

COCC(=O)N(c1c(C)cccc1C)C(C)C(=O)OC (stereo not drawn)
inactive: [1] | [2] | [3] | [4] | [5] | [6] | [7] | [8] | [9]

Cc1cnc(C2=NC(C)(C(C)C)C(=O)N2)c(C(=O)O)c1 (stereo not drawn)
inactive: [1] | [10] | [3] | [4] | [5] | [6] | [7] | [8] | [9]

Cc1nc(N(C)C)nc(OC(=O)N(C)C)c1C
inactive: [1] | [2] | [10] | [4] | [5] | [6] | [7] | [8] | [9]

CNC(=O)Oc1cccc2ccccc12
active: [9] 50 µM
inactive: [1] | [2] | [4] | [5] | [6] | [7] | [8]

COC(=O)NC(=S)Nc1ccccc1NC(=S)NC(=O)OC
inactive: [1] | [2] | [10] | [4] | [5] | [6] | [7] | [8] | [9]

O=P(O)(O)CCCl
inactive: [1] | [2] | [4] | [5] | [6] | [7] | [8] | [9]

COP(=S)(OC)Oc1ccc([N+](=O)[O-])c(C)c1
inactive: [1] | [2] | [10] | [3] | [4] | [5] | [6] | [7] | [8]
active: [9] 50 µM

N#CN=C1SCCN1Cc1ccc(Cl)nc1
inactive: [1] | [10] | [3] | [4] | [5] | [6] | [7] | [8] | [9]

CCOc1nc(F)cc2nc(S(=O)(=O)Nc3c(Cl)cccc3Cl)nn12
inactive: [1] | [2] | [10] | [4] | [5] | [6] | [7] | [8] | [9]

CCN(CC)c1nc(C)cc(OP(=S)(OC)OC)n1
inactive: [1] | [10] | [3] | [4] | [5] | [7] | [8]
active: [6] 50 µM | [9] 50 µM

CS(=O)(=O)c1ccc(C(=O)C2C(=O)CCCC2=O)c([N+](=O)[O-])c1
inactive: [1] | [2] | [10] | [4] | [5] | [6] | [7] | [8] | [9]

CCN(CC)C(=O)C(C)Oc1cccc2ccccc12 (stereo not drawn)
inactive: [1] | [2] | [3] | [4] | [5] | [7] | [8]
active: [6] 23.6 µM | [9] 7.47 µM

CC1(C)C(C(=O)OC(C#N)c2cccc(Oc3ccccc3)c2)C1(C)C (stereo not drawn)
inactive: [1] | [2] | [3] | [4] | [5] | [6] | [7] | [8]
active: [9] 10.8 µM

CN=C=S
inactive: [1] | [2] | [3] | [4] | [5] | [6] | [7] | [8]
active: [9] 26.1 µM

CO/N=C(/C1=NOCCO1)c1ccccc1Oc1ncnc(Oc2ccccc2Cl)c1F
active: [8] 17.8 µM | [9] 8.64 µM
inactive: [1] | [2] | [10] | [4] | [5] | [6] | [7]

COc1cc(OC)nc(NC(=O)NS(=O)(=O)c2ncccc2OCC(F)(F)F)n1
inactive: [1] | [2] | [10] | [3] | [4] | [5] | [6] | [7] | [8] | [9]

COCC(C)N(C(=O)CCl)c1c(C)csc1C (stereo not drawn)
inactive: [1] | [2] | [10] | [3] | [4] | [5] | [6] | [7] | [8] | [9]

CCOc1cc(C(C)(C)C)ccc1C1COC(c2c(F)cccc2F)=N1 (stereo not drawn)
active: [9] 5.07 µM
inactive: [1] | [2] | [4] | [5] | [6] | [7] | [8]

— PubChem BioAssay (EPA / NIEHS)
